From ChEMBL document CHEMBL3988442, “University of Dundee, Small-Polar-MMV Screening Library” (2021) come the findings set out here.

About 960 (1.5%) of roughly 66,000 compounds showed an effect of 50% or more. The entries come from a sample that favours strong results as a whole.

The subject of this experiment is Trypanosoma brucei. Kind of experiment: Trypanosoma brucei 72 hour study. It is filed as functional, organism-based. On the set-up: scale not given: in the data most compounds retested in dose-response had high values.

In the case of `CN(Cc1cccnc1)Cc1cncc2c1CCN(Cc1ccoc1)C2.Cl.Cl.Cl`, where the note is “30.3 µM, […]”, the “Percent Effect” value was -64.05%. `O=C(O)C(F)(F)F.c1cc(CN2C[C@H](OCC3CCOCC3)[C@H]3COC[C@H]32)co1`: the “Percent Effect” value (30.3 µM, […]) was -13.64%. Turning to `Cc1ccc(S(=O)(=O)N2CC[C@H]3CO[C@H](CN(C)C)[C@H]3C2)cc1.O=C(O)C(F)(F)F`, the “Percent Effect” value (30 µM, 30.03 µM) is given as -6.145%. On the same count and under the same terms, the value for `Cc1ccc(CN2CCC3(CC2)NC(=O)CC3c2ccncc2)cc1C.O=C(O)C(F)(F)F.O=C(O)C(F)(F)F` (stereo not given) was -19.59%.

With `Fc1ccc(-c2nc(CN3CCOC(Cn4cccn4)C3)co2)cc1` (stereo not given), where the note is “30.3 µM, […]”, the “Percent Effect” value was 15.69%. On the same count and under the same terms, with `COc1cc(OC)cc(-c2cc(CN)nc3ccnn23)c1.Cl` the figure was 0.9349%; with `Cc1ccc(CN2Cc3ccnn3CC(C(=O)NCC3CC3)C2)o1.O=C(O)C(F)(F)F.O=C(O)C(F)(F)F` (stereo not given), -12.67%; with `Cc1cccc(-c2noc(CN3CCOC(Cn4cccn4)C3)n2)c1` (stereo not given), 7.086%. Same read-out and setting: with `CCCc1nc(NCCOC)c2c(n1)c(C)nn2CC` the figure was -10.53%. On the same count and under the same terms, the value for `CCCc1nc(NCCCOCC)c2c(n1)c(C)nn2CC` was -18.63%; that for `CCCc1nc(NCCCOC)c2c(n1)c(C)nn2CC` was 88.3%. With `CCOc1ncccc1CNC(=O)NCC(O)c1ccccc1OC` (stereo not given), the “Percent Effect” value (10 µM) is given as -66.27%. For `COc1c(C)cc(CNCc2ccnc(N3CCOCC3)c2)cc1C.Cl`, the “Percent Effect” value reads like this: (30.3 µM, […]) 15.01%; (10 mM, 10 mM as filed; unlikely as a test dose) -23.82%. As to `COc1ccc(CNC(C)c2ccc(Cl)c(Cl)c2)c(OC)c1OC` (stereo not given), the “Percent Effect” value (30 µM, 30.03 µM) was determined as 20.68%. Regarding `Cc1cc2nc(-c3ccccc3)cc(NCC3CCS(=O)(=O)C3)n2n1` (stereo not given), the “Percent Effect” value (30.3 µM, […]) was determined as 6.285%.

On to `Cc1cc2nc(-c3ccccc3)cc(NCC3CCCOC3)n2n1` (stereo not given), for which the “Percent Effect” value (30.3 µM, […]) worked out at 87.98%. The same measure, in the same setting: with `c1ccc(-c2cc(NCCCC3CCOC3)n3nccc3n2)cc1` (stereo not given) the figure was 35.81%. On to `COc1cccc(C(NCc2ccc(SC)cc2)c2nccn2C)c1` (stereo not given), for which the “Percent Effect” value (10 µM) is reported as -34.89%. In the case of `CCOCC1CN(Cc2cccs2)Cc2nn(C)cc21.O=C(O)C(F)(F)F` (stereo not given), the “Percent Effect” value (30 µM, 30.03 µM) is given as -3.631%. With `CCN(CC1CN(Cc2nc(C3CC3)no2)CCO1)c1cccnn1` (stereo not given), the “Percent Effect” value (30 µM, 30.03 µM) turned out to be 37.04%.

With `CSc1ccc(C(=O)N2CCCC(Nc3ccc(F)cc3)C2)cc1` (stereo not given), the “Percent Effect” value (30 µM, 30.03 µM) is 63.86%.

As to `Cc1ccc(C(=O)N2CCCC(Nc3ccc(F)cc3)C2)cc1` (stereo not given), the “Percent Effect” value (30 µM, 30.03 µM) is -28.83%. On to `COC(=O)c1ccc(C(=O)N2CCCC(Nc3ccc(F)cc3)C2)cc1` (stereo not given), for which the “Percent Effect” value (30 µM, 30.03 µM) is listed as -14.97%.

Turning to `CN(C)C(=O)COC[C@]12COC[C@H]1CN(CCc1ccccc1)C2.O=C(O)C(F)(F)F`, the “Percent Effect” value (30.3 µM, […]) is listed as -48.5%.

Take `CN(Cc1coc(-c2ccccc2)n1)CC1CCCN1c1cccnn1` (stereo not given): the “Percent Effect” value (30 µM, 30.03 µM) is -1.174%. Take `CCc1nc(CN2CCOC(CNc3cccnn3)C2)cs1` (stereo not given): the “Percent Effect” value (30.3 µM, […]) is -0.3167%. For `Cc1nc(CN2CCOC(CNc3cccnn3)C2)cs1` (stereo not given), the “Percent Effect” value (30 µM, 30.03 µM) was -27.36%. With `c1ccc(-c2nc(CNCC3CCCN3c3cccnn3)co2)cc1` (stereo not given), for the setting “30.3 µM, […]”, the “Percent Effect” value is 97.98%. Same read-out and setting: with `CC(C)c1nc(CNCC2CCCN2c2cccnn2)cs1` (stereo not given) the figure was 100.4%. For `Cc1nc(CNCC2CCCN2c2cccnn2)cs1` (stereo not given), the “Percent Effect” value (30 µM, 30.03 µM) is -9.671%.

On to `c1ccc(-c2nnc(CNCC3CCCN3c3cccnn3)o2)cc1` (stereo not given), for which the “Percent Effect” value (30 µM, 30.03 µM) is on record as -41.79%. Regarding `CCCc1nc(CNCC2CCCN2c2cccnn2)cs1` (stereo not given), for the setting “30.3 µM, […]”, the “Percent Effect” value is listed as 34.1%. For the compound `c1cnnc(N2CCCC2CNCc2csc(-c3ccco3)n2)c1` (stereo not given), the “Percent Effect” value (30.3 µM, […]) was 17.07%. Consider `CCc1nc(CNCC2CCCN2c2cccnn2)cs1` (stereo not given), for which the “Percent Effect” value (30.3 µM, […]) came to 4.558%. Same read-out and setting: the value for `CC(C)CCc1nc(CNCC2CCCN2c2cccnn2)cs1` (stereo not given) was 99.06%.

In the case of `CC(C)c1nc(CN2CCOC(CNc3cccnn3)C2)cs1` (stereo not given), for the setting “30.3 µM, […]”, the “Percent Effect” value is reported as 100.6%. As for `Cc1nn(C)c(N2CCOCC2)c1CNC1CCc2cc(F)ccc21.Cl` (stereo not given), the “Percent Effect” value (30.3 µM, […]) stood at 2.572%.

Take `O=C(c1ccccn1)N1CCCC(c2cc(C(F)F)n3ncnc3n2)C1` (stereo not given): for the setting “30.3 µM, […]”, the “Percent Effect” value is on record as -6.514%. Still for that read-out and setting: the value for `CN(C)CCn1c2c(ccc1=O)CCN(C(=O)c1cccs1)CC2.O=C(O)C(F)(F)F` was -37.11%. For `CC(C)NC(=O)CC1COC2(CCN(Cc3ccco3)CC2)C1` (stereo not given), under “30.3 µM, […]”, the “Percent Effect” value is listed as -14.26%. `Cn1ccc(C(=O)NC2CCC23CCN(Cc2ccc(F)cc2)CC3)c1.O=C(O)C(F)(F)F` (stereo not given): the “Percent Effect” value (30 µM, 30.03 µM) is on record as 3.839%. In the case of `CC(C)CC(=O)N1CCc2nc(N3CCOCC3)nc(NC(C)C)c2C1`, for the setting “30 µM, 30.03 µM”, the “Percent Effect” value amounted to 21.8%. As to `CC(C)Nc1nc(N2CCCC2)nc2c1CN(c1ncc(F)cn1)CC2`, the “Percent Effect” value (30.3 µM, […]) was 99.94%. On the same count and under the same terms, the value for `CCC(C)N1CCc2nc(N3CCCC3)nc(NC(C)C)c2C1` (stereo not given) was 80.67%; that for `CC(C)Nc1nc(N2CCCC2)nc2c1CN(C)CC2` was -8.686%. Still for that read-out and setting: the value for `CC(C)CCN1CCc2nc(N3CCOCC3)nc(NC(C)C)c2C1` was 99.5%.

`CCN1CCc2nc(N3CCOCC3)nc(NC(C)C)c2C1`: the “Percent Effect” value (30.3 µM, […]) is given as -20.31%. Turning to `CC(C)Nc1nc(N2CCCC2)nc2c1CCN(S(C)(=O)=O)CC2.O=C(O)C(F)(F)F.O=C(O)C(F)(F)F`, under “30.3 µM, […]”, the “Percent Effect” value is reported as -7.363%. In the case of `CC(C)Nc1nc(N2CCOCC2)nc2c1CN(CC(=O)N(C)C)CC2`, for the setting “30 µM, 30.03 µM”, the “Percent Effect” value is given as -12.25%.
